According to PubChem BioAssay AID1053144 (Broad Institute, 2014):
Out of some 3,400 compounds screened, about 160 (4.7%) were called active.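 The calls were made as follows: active = fitted curve reaches 30% activation at a concentration no higher than the top valid tested dose, luminescence rising; inconclusive = no clear call, values can overlap the other calls; inactive = signal moving opposite to the expected increase, plus the rest.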 Only a sample is shown. Measured potencies and affinities stand elsewhere.

experiment: TCF/LEF reporter activation in neural progenitors – cell-based, iPS-derived NPC, luciferase, Wnt3a, cherry-pick, dose response (AID 1053144); settings: Wnt3a EC25, 24 h; series mostly up to 26 µM; activation: at the top concentration;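 also: Wnt3a stimulus is conditioned medium from Wnt3a-transfected mouse L cells at 5% in well; 0% = neutral control wells and 100% = CHIR-99021 positive control wells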

Structure (SMILES)	activation
CCOc1ccc(NC(=O)c2csc3c2CCCC3)cc1	12.5% (inactive)
Cc1ccc(NC(=O)c2csc3c2CCCC3)cc1	8.16% (inactive)
CCOc1ccc(NC(=O)c2ccc3c(c2)N(C)CCS3)cc1	1.57% (inactive)
O=C(CSc1ccsc1[N+](=O)[O-])NCc1ccco1	10.5% (inactive)
COc1ccccc1Nc1ncnc2c1cnn2-c1cccc(C)c1	6.78% (inactive)
CC(C)Nc1ncnc2c1cnn2-c1ccccc1	3.91% (inactive)
Cc1ccc(OCC(=O)Nc2ccccc2F)cc1C	9.3% (inactive)
c1ccc(CNc2ncnc3c2oc2ccccc23)nc1	13.2% (inactive)
c1ccc2c(c1)oc1c(NCC3CCCO3)ncnc12 (centres undefined)	16.6% (inactive)
CCOC(=O)N/N=C\c1ccccc1OC/C=C/c1ccccc1	2.48% (inactive)
O=C(/C=C/Nc1cccc(O)c1)c1ccccc1	-2.82% (inactive)
COc1ccc(C(=O)Nc2ccccc2C(=O)NCc2ccco2)cc1OC	1.33% (inactive)
O=C(Nc1cccc([N+](=O)[O-])c1)c1ccc2c(c1)OCCO2	9.15% (inactive)
CC(=O)Nc1cccc(NC(=O)c2ccc(C)c([N+](=O)[O-])c2)c1	1.38% (inactive)
COc1ccc(-c2ccc(NC(=O)c3ccc(Br)o3)cc2)nn1	17% (inactive)
Cc1cccc(Nc2ncnc3ccccc23)c1	0.509% (inactive)
Cc1ccc(/C(=N/Nc2ncnc3ccccc23)C(=O)O)cc1	11.8% (inactive)
Cc1ccc(C(=O)Nc2cc3c(oc2=O)CCCC3=O)cc1	9.54% (inactive)
Cn1nnc2cc(C(=O)Nc3ccc4ccccc4c3)ccc21	16.4% (inactive)
CCOc1ccc(C2C=C(c3ccccc3)Nc3nnnn32)cc1 (centres undefined)	2.97% (inactive)
CCOc1ccc(-n2c(COc3ccc(C)cc3)nnc2SCC(N)=O)cc1	14.3% (inactive)
COc1ccc(C(=Cc2ccccc2[N+](=O)[O-])C(=O)O)cc1	11.6% (inactive)
O=C(Nc1ccc(NC(=O)C2CC2)cn1)c1ccccc1Cl	5.17% (inactive)
O=C(Nc1ccc(NC(=O)c2cccs2)cn1)c1ccccc1	5.59% (inactive)
COc1cc(NC(=O)c2cccs2)ccc1NC(=O)c1ccco1	11.8% (inactive)

Structure (SMILES)	activation
O=C(NCC1CCCO1)c1cc(-c2ccc(Cl)cc2Cl)on1 (centres undefined)	12.2% (inactive)
O=C(Nc1ccc(F)cc1)c1cc(-c2ccccc2)no1	6.64% (inactive)
Cc1cc([N+](=O)[O-])ccc1NC(=O)/C=C/c1cccs1	10.2% (inactive)
COc1ccc2[nH]c3c(NCCCOC(C)C)ncnc3c2c1	13.2% (inactive)
O=C(CNc1ccc2ccccc2c1)N/N=C/c1ccc(OC(=O)/C=C/c2ccco2)cc1	23.3% [at 12 µM] (inactive)
CCN(C(=O)C=Cc1ccco1)c1ccccc1	4.04% (inactive)
Cc1ccccc1Cn1nnc(-c2cccc(C(=O)O)c2)n1	4.93% (inactive)
COc1ccc(S(=O)(=O)n2ccc(-c3cnc(-c4ccccc4)s3)n2)cc1	4.09% (inactive)
Cc1cccc(Nc2nc(-c3ccc(F)c(C)c3)cs2)n1	4.46% (inactive)
CC1CCCCN1C(=O)c1cc(-c2ccc3c(c2)OCO3)on1 (centres undefined)	9.54% (inactive)
Oc1oc(-c2ccc(Br)cc2)nc1/C=N/c1ccccn1	8.38% (inactive)
Cc1cccc(N2CC(C(=O)NC3CCCCCC3)CC2=O)c1C (centres undefined)	-1.43% (inactive)
CCC(=O)Nc1nc2cc(OC)ccc2s1	13.7% (inactive)
CCCC(=O)Nc1nc2ccc(OCC)cc2s1	16.3% (inactive)
COCC(=O)Nc1nc2ccc(C)cc2s1	6.09% (inactive)
COc1ccc2sc(NC(C)=O)nc2c1	11% (inactive)
Cc1ccc(-c2cn3c(=O)cc(C)[nH]c3n2)cc1	12.7% (inactive)
CCN(CC)S(=O)(=O)c1ccc(NS(=O)(=O)c2cccc(C)c2)cc1	9.12% (inactive)
Cc1ccc(/C=N/Nc2ncnc3nc[nH]c23)cc1	12.2% (inactive)
Cc1cccc(N2CCN(C(=O)CCCOc3ccccc3)CC2)c1C	6.59% (inactive)
CCN1C(=O)CCN(C2CCCC2)c2nc(Nc3ccc(C(=O)NC4CCN(C)CC4)cc3OC)ncc21	4.88% (inactive)
CC(=O)Nc1ccc(C(=O)COC(=O)C2CC2C)c(F)c1 (centres undefined)	3.26% (inactive)
Fc1ccc(-c2ccc3c(n2)CCCN3Cc2ccccn2)cc1	9.57% (inactive)
O=C(Nc1ccccc1N1CCN(c2ccccc2)CC1)c1ccccc1	-3.36% (inactive)
O=C(NC(=O)c1ccccc1)Nc1ccccc1O	4.25% (inactive)

Structure (SMILES)	activation
Oc1[nH]c2ccccc2c1C=Nc1ccc2c(c1)OCO2	14.2% (inactive)
COc1ccccc1C(=O)N(C)c1nnc(-c2ccccc2)s1	17.6% (inactive)
CCOc1cccc(C(=O)Nc2ccc3c(c2)OCCO3)c1	5.21% (inactive)
c1ccc2oc(-c3ccn[nH]3)cc2c1	10.9% (inactive)
CCNc1nc(-c2cc3ccccc3o2)cs1	2.6% (inactive)
Oc1ccc(Cl)cc1CNc1nccs1	10.9% (inactive)
CN(C)c1ccc(/C=N/NC(=O)c2ccn(C)n2)cc1	13.3% (inactive)
O=C(NCCc1cccs1)C1CC(c2ccccc2[N+](=O)[O-])=NO1 (centres undefined)	9.24% (inactive)
Clc1ccccc1CSc1nc2ccncc2[nH]1	8.37% (inactive)
c1ccc(-c2ccc(-c3ccccn3)s2)nc1	13.1% (inactive)
CC(=O)Nc1ccc2nc(-c3ccccn3)[nH]c2c1	3.19% (inactive)
NC(=O)c1ccccc1OCc1nc2ccccc2s1	8.49% (inactive)
Cc1ccc(NC(=O)c2cc3c(s2)CCCC3)cc1	16.9% (inactive)
COc1ccc(-c2cc(-c3ccc(OC)cc3)[nH]n2)cc1	3.32% (inactive)
COc1ccc2cc(-c3ccccc3)ncc2c1	11.6% (inactive)
Cc1ccc(C)c(NC(=O)c2cc3ccccn3n2)c1	10.6% (inactive)
O=C(Nc1ccc(Br)cc1)c1cc2ccccn2n1	9.98% (inactive)
Clc1ccc(-n2nnc(-c3cccnc3)n2)cc1Cl	9.11% (inactive)
O=C(Nc1ccc(F)cc1F)c1csc(-c2cccs2)n1	8.48% (inactive)
Cc1nc([N+](=O)[O-])cn1CC(O)c1ccc(Cl)cc1 (centres undefined)	0.757% (inactive)
Nc1c(C(=O)c2ccccc2)oc2ccc(Br)cc12	5.38% (inactive)
COc1ccc(C(=O)c2oc3ccc(OC)cc3c2N)cc1	9.38% (inactive)
COc1ccc(C(=O)Nc2ccc3c(c2)nc2n3CCSC2)cc1	12.5% (inactive)
Cc1ccc2cc(C#N)c(SCC(=O)N3CCCC3)nc2c1	8.83% (inactive)
NC(=O)C(=O)N/N=C1\CCc2ccccc21	10.6% (inactive)

Structure (SMILES)	activation
CC(=O)Nc1cccc(NC(=O)CCCC(=O)O)c1	-0.366% (inactive)
O=C(CC(=O)c1ccccc1)Nc1ccccc1	12.6% (inactive)
CC(C)c1ccc(Nc2nnc(SCC(=O)NCC3CCCO3)s2)cc1 (centres undefined)	16.7% (inactive)
CCCc1cc(C(=O)Nc2cccnc2)no1	10.9% (inactive)
CCCc1cc(C(=O)Nc2cccc(Cl)c2)no1	5.04% (inactive)
O=C(Nc1ccc(N2CCCCC2)cc1)c1cncc(Br)c1	15.3% (inactive)
Nc1c(-c2cccc(Cl)c2)cnc2c(-c3ccccc3)cnn12	4.5% (inactive)
O=C(NN=Cc1ccc2c(c1)OCO2)c1ccccc1	18.2% (inactive)
Cc1occc1C(=O)N/N=C/c1ccc2c(c1)OCO2	2.18% (inactive)
CCOC(=O)c1ccc(NC(=O)N(CC)CC)cc1	11.7% (inactive)
CCOC(=O)c1ccc(-c2ccc(C=O)o2)cc1	7.08% (inactive)
O=C(Nc1ccc2c(c1)OCCO2)c1cncc(Br)c1	6.75% (inactive)
C=CCn1c(C)cc(C(=O)CSc2nc3ccccc3o2)c1C	2.6% (inactive)
COc1cc(C2C3=C(CC(C)(C)CC3=O)Nc3c2c(=O)[nH]c(=O)n3Cc2ccccc2)ccc1O (centres undefined)	3.49% (inactive)
CC(=O)Oc1ccc2occ(C(=O)c3cccs3)c2c1	17.3% (inactive)
O=C(c1ccc(Br)cc1)c1coc2ccc(O)cc12	18.8% (inactive)
COc1ccc(C(=O)NN/C(=N/S(=O)(=O)c2ccc(C)cc2)c2ccccc2)cc1	7.8% (inactive)
Cc1[nH]c2ccc(F)cc2c1CCN1C(=O)OC(C)(C)C1(C)O (centres undefined)	5.62% (inactive)
COc1ccc(C(=O)O/N=C(\N)c2ccccc2)cc1OC	11.8% (inactive)
COc1cc(/C=C/C(=O)N2CCC=CC2=O)cc(OC)c1OC	-6.11% (inactive)
Oc1ccc(-c2cn3ccccc3n2)cc1	23.2% (inactive)
CC(=O)Nc1ccccc1OCC(=O)c1ccc2c(c1)OCO2	9.06% (inactive)
C(=C\c1nc(-c2ccncc2)no1)/c1ccccc1	9.12% (inactive)
Clc1ccccc1/C=C/c1nc(-c2cccnc2)no1	6.34% (inactive)
Cc1ccc(NC(=O)C(=O)c2c[nH]c3ccccc23)cc1	9.92% (inactive)

Structure (SMILES)	activation
COc1ccc2[nH]cc(/C=C/C(=O)c3ccccc3)c2c1	20.3% (inactive)
Cc1cccc2cc(/C=N/Nc3ccc(C(=O)O)cc3)c(Cl)nc12	8.76% (inactive)
Brc1ccccc1-n1nnc(-c2cnc3ccccc3c2)n1	3.75% (inactive)
COc1ccc(-c2ccc(SCC(=O)Nc3nnc(C)s3)nn2)cc1	3.75% (inactive)
COc1ccc(C(=O)Nc2cc(C)on2)cc1	4.98% (inactive)
O=C(COc1ccc([N+](=O)[O-])cc1Cl)N1CCc2ccccc21	5.95% (inactive)
O=C(COc1ccc2c(c1)CCC2)N1CCc2ccccc21	16.6% (inactive)
O=C(Nc1ccccc1O)c1csc2c1CCCC2	6.88% (inactive)
O=C(Nc1ccccn1)C(=O)Nc1ccccn1	7.92% (inactive)
Cc1cc(SCC(=O)c2ccc(Cl)cc2)nc(=O)[nH]1	8.19% (inactive)
O=C(Nc1nc(-c2ccccn2)cs1)C12CC3CC(CC(O)(C3)C1)C2	8.62% (inactive)
CCC(C)NC(=O)c1cc(-c2ccc3c(c2)OCO3)on1 (centres undefined)	13.7% (inactive)
c1ccc(N=NC2=NN(c3ccccc3)CS2)cc1	11.2% (inactive)
O=c1c(N=Nc2ccccc2)c[nH]n1-c1ccccc1	14.2% (inactive)
CCc1ccc(C(=O)CCC(=O)Nc2ccc(OC)c(S(=O)(=O)N3CCCCC3)c2)cc1	5.78% (inactive)
CCOc1ccccc1-n1nnnc1SCC(=O)O	0.553% (inactive)
Cc1c(CC(=O)N[C@H](C(=O)O)C(C)C)c(=O)oc2cc3c(cc12)CCC(C)(C)O3	5.83% (inactive)
O=C(Nc1ccc2nc(-c3ccco3)[nH]c2c1)c1ccco1	12.9% (inactive)
Cn1cccc1-c1nc2ccc(NC(=O)c3ccco3)cc2[nH]1	11.8% (inactive)
O=C(Nc1ccc2c(c1)Cc1ccccc1-2)c1ccccc1F	6.96% (inactive)
CCOC(=O)C1CCCN(C(=O)CCc2nnc(-c3ccc(C(C)=O)s3)o2)C1 (centres undefined)	10.3% (inactive)
Cc1ccc(C)c(N2CCN(C(=O)CCc3nc(-c4ccccc4C(F)(F)F)no3)CC2)c1	12.2% (inactive)
Cc1ccc(OCc2cc(C(=O)N3CCN(c4ccccc4)CC3)no2)cc1C	15.5% (inactive)
CC(=O)Nc1cccc(NC(=O)c2cc3ccccc3o2)c1	7.51% (inactive)
